Here are results for 49 compounds from PubChem BioAssay AID1851 (National Center for Advancing Translational Sciences (NCATS), 2009).

Molecules are shown by their SMILES. Among all 16,000 compounds or so, about 4,000 (25%) were called active. Not shown: some 26% with an inconclusive outcome. These entries were drawn from the full list. Values without a mark were called inactive. The call rests on the fitted dose curve; in most records, active means well fitted curve in the direction sought with a large enough effect; inconclusive means small, poorly fitted or top-dose-only effect, or effect the other way; inactive means no such curve, though single readings can be large or run the other way.
On the % scale 0 is the no-effect control and ±100 the full control effect.

Sequence of Cytochrome P450 2C9 (Homo sapiens) (P11712 whole entry, looked up): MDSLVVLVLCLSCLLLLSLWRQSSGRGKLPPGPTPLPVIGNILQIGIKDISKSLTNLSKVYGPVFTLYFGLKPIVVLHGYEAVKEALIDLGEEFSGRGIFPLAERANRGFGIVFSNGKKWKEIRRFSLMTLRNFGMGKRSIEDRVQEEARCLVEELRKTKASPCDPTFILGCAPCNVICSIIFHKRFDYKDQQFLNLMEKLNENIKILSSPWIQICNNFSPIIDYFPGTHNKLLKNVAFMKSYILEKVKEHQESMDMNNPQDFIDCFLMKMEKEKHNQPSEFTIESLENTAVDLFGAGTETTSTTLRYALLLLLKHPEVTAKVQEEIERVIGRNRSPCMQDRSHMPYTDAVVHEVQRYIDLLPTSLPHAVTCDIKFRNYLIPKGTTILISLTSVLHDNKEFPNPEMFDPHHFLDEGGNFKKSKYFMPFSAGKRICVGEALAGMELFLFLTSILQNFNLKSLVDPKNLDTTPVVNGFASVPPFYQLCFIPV

This assay addresses Cytochrome P450 2C9 (Homo sapiens) (UniProt P11712). The assay can be described thus: Cytochrome panel assay with activity outcomes. Conditions: recombinant CYP, pro-luciferin dealkylation, luminescence, p450-cyp2c9; series mostly up to 57.1 µM; activity, negative = inhibition: at the top concentration.
For the compound `Cc1ccc(S(=O)(=O)N[C@H](CO)C(=O)O)cc1`, the activity, negative = inhibition is -14.1% [at 11.4 µM].
Regarding `Cc1cc(N=Cc2c(CO)cnc(C)c2O)c(N=Cc2c(CO)cnc(C)c2O)cc1C.[Zn]`, the activity, negative = inhibition was -15.6% [at 11.4 µM].
Same read-out and setting: as for `COC(=O)N1CCC2(CCN(Cc3nccs3)CC2)CC1`, the figure is 6.72%; as for `CCCCN(CCCC)CCCOC(=O)c1ccc(N)cc1`, -9.19% [at 25.6 µM].
For the compound `Cc1noc(C)c1C(=O)N1CCC2(CCCN(C(c3ccccc3)c3ccccc3)C2)CC1`, the “activity, negative = inhibition” value is -21.2%.
Still for that read-out and setting: as for `CN(C)Cc1ccccc1-c1nc(NCc2ccccc2)c2ccccc2n1`, the figure is -6.5% [at 2.29 µM].
On to `COC(=O)[C@@]1(Cc2ccc(F)cc2)[C@H]2c3cc(C(=O)N4CCCC4)n(CCN4CNCC4=O)c3C[C@H]2CN1C(=O)c1ccccc1`, for which the AC50 is 7.94 µM (active).
On to `NC(=O)Cn1c(=O)n(Cc2ccco2)c(=O)c2c3c(sc21)CCCCC3`, for which the AC50 is 11.2 µM (active).
As to `O=C1/C(=N\O)Cc2ccccc21`, the “activity, negative = inhibition” value is -18.6%.
As for `CCN=C(Nc1cccc(F)c1)SC1CC(=O)N(c2ccc(OC)cc2)C1=O` (centres undefined), the concentration at half-maximal activity (AC50) was 6.31 µM (active).
As for `O=c1oc(-c2ccco2)nc2c1cnn2-c1ccccc1`, the AC50 is 12.6 µM (active).
Take `Cc1c(C(=O)NCCC2=CCCCC2)cccc1[N+](=O)[O-]`: the “activity, negative = inhibition” value was 4.59%.
On the same count and under the same terms, as for `Cc1ccc(C(=O)C2CCNCC2)cc1`, the figure is -7.02%; as for `Cc1ccc(C)c(/C(=N\N=C(N)N)C2CC2)c1`, -5.2% [at 11.4 µM].
On to `COC(=O)CCC(=O)Nc1cccc2ccccc12`, for which the “activity, negative = inhibition” value is 9.84%.
In the case of `CC1CN(C2CCN(C(=O)c3cccc(Cl)c3)CC2)CC(C)O1` (centres undefined), the “activity, negative = inhibition” value is -23.4%.
As to `COC(=O)[C@@H]1CC[C@H](C)[C@@H](c2ccc(C)cc2)N1C(=O)c1ccc(/C=N\OC[C@@H](O)[C@H]2O[C@H]3OC(C)(C)O[C@H]3[C@@H]2O)cc1`, the AC50 was 2.51 µM (active).
Take `CCOc1ccc(OCC)c(-c2c(=O)n(OCc3ccccc3C(=O)OC)c3ccccc3[n+]2[O-])c1`: the concentration at half-maximal activity (AC50) is 14.1 µM (active).
`Cc1cccc(CNc2ncnc3ccc(-c4cccnc4)cc23)c1`: the activity, negative = inhibition is -11.3% [at 2.29 µM].
Turning to `NCCCc1ccc2oc3ccccc3c2c1`, the activity, negative = inhibition is -10.6% [at 11.4 µM].
Turning to `CO/N=C\c1ccc(C(=O)N2[C@H](c3ccc(C)cc3)[C@@H](C)CC[C@H]2C(=O)OC)cc1`, the half-maximal activity concentration (AC50) was 2.51 µM (active).
Regarding `COc1ccc(CCN(C)CCC(=O)Nc2c(C)cc(C)cc2C)cc1OC`, the “activity, negative = inhibition” value was -24.7%.
Turning to `O=C(NC12CC3CC(CC(C3)C1)C2)c1ccc(COc2ccc(Cl)cc2[N+](=O)[O-])o1`, the AC50 was 7.94 µM (active).
In the case of `C#C[C@@]1(O)CC[C@@H]2[C@@H]3CCC4=CC(=O)CC[C@@H]4[C@H]3CC[C@]21CC`, the activity, negative = inhibition was -23.8% [at 25.6 µM].
Turning to `CN1Cc2c(C(=O)OC(C)(C)C)ncn2-c2ccsc2C1=O`, the AC50 was 5.01 µM (active).
With `CCOc1ccc(NC(=O)C(=O)NCC2CCCN2CC)cc1` (centres undefined), the “activity, negative = inhibition” value is -22.5%.
As for `COc1ccc(N(CC(=O)Nc2cccc(C)c2)S(=O)(=O)c2c(C)n[nH]c2C)cc1`, the AC50 is 1.41 µM (active).
Take `CCOC(=O)c1nn(-c2ccccc2)c(-c2ccccc2)c1C(=O)c1ccccc1`: the concentration at half-maximal activity (AC50) was 10 µM (active).
`Cc1ccc(COc2ccc(Br)cc2/C=N/O)cc1`: the half-maximal activity concentration (AC50) is 2.82 µM (active).
For the compound `CC(C)(C)N1C(=O)[C@@H]2[C@H]3C(=CC[C@H]2C1=O)C(=O)[C@H]1O[C@H]1[C@H]3O`, the “activity, negative = inhibition” value is 4.81% [at 11.4 µM].
Consider `CCc1ccc(C2=Nn3c(nnc3-c3cccs3)SC2)cc1`, for which the AC50 is 7.08 µM (active).
As for `COc1cc(C=O)ccc1OCCOCCOc1ccccc1Cl`, the concentration at half-maximal activity (AC50) was 12.6 µM (active).
For `CCc1ccc(C(CC(=O)c2ccc(Cl)cc2)C(=O)O)cc1` (centres undefined), the half-maximal activity concentration (AC50) was 10 µM (active).
As for `Clc1ccc2c(NCCNc3ccnc4cc(Cl)ccc34)ccnc2c1`, the “activity, negative = inhibition” value is -3.79% [at 11.4 µM].
For `O=S(=O)(c1ccccc1)N1CCC2(CCCN(C(c3ccccc3)c3ccccc3)C2)CC1`, the “activity, negative = inhibition” value was -16.2%.
Turning to `CCOC(=O)CCN1C(=O)[C@H]2[C@H]3[C@H](O)[C@H](O)C/C(=N/OC/C=C(\C)CCC=C(C)C)[C@H]3CC[C@@H]2C1=O`, the “activity, negative = inhibition” value was 3.33% [at 11.4 µM].
`Cc1ccc(Oc2ccccc2/C=C2\SC(=O)N(C)C2=O)cc1`: the concentration at half-maximal activity (AC50) was 10 µM (active).
On to `CCc1c2c(nc3cccc(SC)c13)COC2`, for which the “activity, negative = inhibition” value is -23%.
In the case of `Cc1ccc2nc(SCc3nnc(-c4ccccc4[N+](=O)[O-])o3)c(C#N)cc2c1`, the AC50 was 0.794 µM (active).
On to `COc1ccccc1-c1nc(NC2CC2)c2ccccc2n1`, for which the “activity, negative = inhibition” value is 5.77% [at 2.29 µM].
The same measure, in the same setting: as for `COc1ccccc1CN1CCCC2(CCN(S(C)(=O)=O)CC2)C1`, the figure is 6.51%.
In the case of `COCC(=O)N(C)c1nnc(-c2ccc([N+](=O)[O-])cc2)s1`, the “activity, negative = inhibition” value was -27.4%.
Regarding `O=C(Nc1ccccc1)N1CCC2(CC1)CCN(C(=O)c1ccco1)CC2`, the “activity, negative = inhibition” value is -7.61%.
Same read-out and setting: as for `COc1cccc(-c2cncnc2NCc2cnc(C)cn2)c1`, the figure is 4.41% [at 2.29 µM]; as for `CS[C@@H](CC(=O)O)C(=O)O`, -8.91% [at 11.4 µM].
On to `CO[C@H]1COC(=O)C/C=C\[C@H](C)[C@@H](OC)COC(=O)[C@H](Cc2ccccc2)NC(=O)C/C=C\[C@@H]1C`, for which the activity, negative = inhibition was -2.12% [at 11.4 µM].
Consider `NNC(=O)[C@@H](O)[C@H](O)[C@H](O)CO`, for which the activity, negative = inhibition was -4.21% [at 11.4 µM].
On the same count and under the same terms, as for `C[N+](C)(C)c1nc(N)nc2c1ncn2[C@H]1O[C@@H](CO)[C@@H](O)[C@H]1O`, the figure is 12.2% [at 11.4 µM].
In the case of `CN(C)c1ccc(-c2ccc3ncnc(NC4CC4)c3c2)cc1`, the activity, negative = inhibition is 4.64% [at 2.29 µM].
